The structures appear in SMILES notation. Results filed as inconclusive are left out. Calls of active or inactive are those of the source. The calls were made as follows: active = hit-call score of the fitted dose curve at least 0.9, where 1 is the maximum; inconclusive = response in the unintended direction; inactive = score below 0.9.

Assay [1] addresses human Esterase Plasma (ES), BCHE (gene 590) (UniProt P06276). The assay is described as follows: NVS_ENZ_hES: NovaScreen (NVS) Enzymatic Assay for human Esterase Plasma (ES) (AID 2283157). Put shortly: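 Chemicals were added to plasma-extracted human enzyme in a cell-free format, and activity was read colorimetrically after 0.25 hour. Activity loss was referenced to DMSO; concentration-response top dose was 50 uM.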

Assay [2] has as its target Glycogen synthase kinase-3 beta (Homo sapiens) (UniProt P49841). Nature of the assay: NVS_ENZ_hGSK3b: NovaScreen (NVS) Enzymatic Assay for human Glycogen Synthase Kinase-3 beta (GSK3b) (AID 2283165). Put shortly: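 Recombinant enzyme with specific fluorescent substrate, 1 h, product separated by electrophoretic mobility shift. Primary duplicate screen at 25 uM; actives (e.g. 30% inhibition) followed in singleton concentration-response to 50 uM. Signal loss fitted versus DMSO.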

Assay [3] addresses human Ephrin type-A Receptor 1 (EphA1), EPHA1 (gene 2041) (UniProt P21709). Nature of the assay: NVS_ENZ_hEphA1: NovaScreen (NVS) Enzymatic Assay for human Ephrin type-A Receptor 1 (EphA1) (AID 2283158).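 Also: activity is signal loss versus DMSO meaning EphA1 kinase inhibition.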 Put shortly: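 Cell-free kinase activity with recombinant protein, 1 hour after dosing; product separated by electrophoretic mobility shift, fluorescence read. Primary screen at 25 uM in duplicate; hits run as concentration-response up to 50 uM, relative to DMSO.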

The target of assay [4] is human Fibroblast Growth Factor Receptor 1 (FGFR1), FGFR1 (gene 2260) (UniProt P11362). Nature of the assay: NVS_ENZ_hFGFR1: NovaScreen (NVS) Enzymatic Assay for human Fibroblast Growth Factor Receptor 1 (FGFR1) (AID 2283159). The procedure, abridged:
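Cell-free recombinant kinase with fluorescent substrate, product separated by electrophoretic mobility shift; read 1 hour after dosing, loss of signal relative to DMSO. Initial screen in duplicate at 25 uM, actives followed in concentration series.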

The target of assay [5] is human Dual Specificity Protein Phosphatase 3 (DUSP3), DUSP3 (gene 1845) (UniProt P51452). Nature of the assay: NVS_ENZ_hDUSP3: NovaScreen (NVS) Enzymatic Assay for human Dual Specificity Protein Phosphatase 3 (DUSP3) (AID 2283152).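 Also: phosphatase activity of recombinant human DUSP3 on a fluorogenic substrate without cells.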 Put shortly:
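Cell-free assay with recombinant human DUSP3 and fluorogenic substrate, read by fluorescence intensity. Primary screen ran duplicate at 25 uM; actives followed up in concentration series; loss of signal versus DMSO scored.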

In assay [6] the target is human Aurora Kinase A - serine/threonine-protein Kinase 6 (AurA), AURKA (gene 6790) (UniProt O14965). The assay is described as follows: NVS_ENZ_hAurA: NovaScreen (NVS) Enzymatic Assay for human Aurora Kinase A - serine/threonine-protein Kinase 6 (AurA) (AID 2283142). The procedure, abridged: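 Cell-free enzymatic assay with human Aurora A, 1 hour after dosing. Fluorescent substrate turnover detected after electrophoretic mobility shift separation of substrate and product. Screened at 25 uM, actives retested in concentration-response up to 50 uM.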
Sequence of human Aurora Kinase A - serine/threonine-protein Kinase 6 (AurA), AURKA (gene 6790) (O14965 whole entry, looked up): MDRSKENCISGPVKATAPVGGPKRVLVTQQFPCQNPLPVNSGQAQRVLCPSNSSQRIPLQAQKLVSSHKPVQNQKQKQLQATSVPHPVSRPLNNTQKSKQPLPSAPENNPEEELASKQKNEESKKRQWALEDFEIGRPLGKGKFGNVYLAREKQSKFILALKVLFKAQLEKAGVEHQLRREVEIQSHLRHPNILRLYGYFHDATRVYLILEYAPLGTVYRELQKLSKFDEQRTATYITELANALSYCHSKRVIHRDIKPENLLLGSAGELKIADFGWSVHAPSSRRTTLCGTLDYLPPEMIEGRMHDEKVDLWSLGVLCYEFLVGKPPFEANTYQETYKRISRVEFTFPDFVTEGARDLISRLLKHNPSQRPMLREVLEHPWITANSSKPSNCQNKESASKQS

The target of assay [7] is human Colony Stimulating Factor 1 Receptor (CSF1R), CSF1R (gene 1436) (UniProt P07333). The assay is described as follows: NVS_ENZ_hCSF1R: NovaScreen (NVS) Enzymatic Assay for human Colony Stimulating Factor 1 Receptor (CSF1R) (AID 2283150). The procedure, abridged:
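Cell-free recombinant human CSF1R kinase with fluorescent substrate, product separated by electrophoretic mobility shift; read 1 h after dosing. Primary screen at 25 uM in duplicate, actives then in concentration-response up to 50 uM, relative to DMSO.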

Assay [8] addresses human Epidermal Growth Factor Receptor (EGFR), EGFR (gene 1956) (UniProt P00533). The assay is described as follows: NVS_ENZ_hEGFR: NovaScreen (NVS) Enzymatic Assay for human Epidermal Growth Factor Receptor (EGFR) (AID 2283151). Put shortly:
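Cell-free kinase assay, fluorescence plus electrophoretic mobility shift separating substrate and product, read 1 hour after dosing; loss of signal vs DMSO. Duplicate screen at 25 uM, then concentration-response to 50 uM.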

Assay [9] addresses human FYN Proto-Oncogene, Src family Tyrosine Kinase (Fyn), FYN (gene 2534) (UniProt P06241). Nature of the assay: NVS_ENZ_hFyn: NovaScreen (NVS) Enzymatic Assay for human FYN Proto-Oncogene, Src family Tyrosine Kinase (Fyn) (AID 2283161). The procedure, abridged: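 Recombinant enzyme with fluorescent substrate, product separated by electrophoretic mobility shift; read 1 h after dosing. Duplicate 25 uM single-point screen, actives retested in concentration series; loss of signal vs DMSO.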

The target in assay [10] is Histone deacetylase 3 (Homo sapiens) (UniProt O15379). Nature of the assay: NVS_ENZ_hHDAC3: NovaScreen (NVS) Enzymatic Assay for human Histone Deacetylase 3 (HDAC3) (AID 2283163). The procedure, abridged:
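Recombinant human HDAC3 with fluorescent substrate, 1 h after dosing; product separated from substrate by electrophoretic mobility shift and read by fluorescence. Primary screen at 25 uM in duplicate; actives (e.g. ≥30% inhibition) retested in concentration-response up to 50 uM.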

The target in another assay is CDK2 (gene 1017) (UniProt P24941). Nature of the assay: NVS_ENZ_hCDK2: NovaScreen (NVS) Enzymatic Assay for human Cyclin-Cependent Kinase 2 (CDK2) (AID 2283144). The procedure, abridged: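 Cell-free recombinant human CDK2 with fluorescent substrate, product separated by electrophoretic mobility shift; 1 hr read. Primary screen at 25 uM in duplicate, actives retested in concentration-response up to 50 uM; loss of signal versus DMSO.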

Assay [11] addresses human Ephrin type-A Receptor 2 (EphA2), EPHA2 (gene 1969) (UniProt P29317). The assay is described as follows: NVS_ENZ_hEphA2: NovaScreen (NVS) Enzymatic Assay for human Ephrin type-A Receptor 2 (EphA2) (AID 2283155). The procedure, abridged:
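Cell-free recombinant EphA2 kinase with specific substrate, 1 h, fluorescence with electrophoretic mobility-shift separation of substrate and product. Primary screen at 25 uM in duplicate; hits retested in singleton concentration-response up to 50 uM, referenced to DMSO.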

In assay [12] the target is Protein deacetylase HDAC6 (Homo sapiens) (UniProt Q9UBN7). Nature of the assay: NVS_ENZ_hHDAC6: NovaScreen (NVS) Enzymatic Assay for human Histone Deacetylase 6 (HDAC6) (AID 2283164). The procedure, abridged: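 Recombinant human HDAC6 with fluorescent substrate, 1 h; product separated from substrate by electrophoretic mobility shift. Primary screen in duplicate at 25 uM; actives retested singly in concentration-response up to 50 uM, fitted relative to DMSO.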

In assay [13] the target is human IkappaB Kinase alpha (IKKa), CHUK (gene 1147) (UniProt O15111). Nature of the assay: NVS_ENZ_hIKKa: NovaScreen (NVS) Enzymatic Assay for human IkappaB Kinase alpha (IKKa) (AID 2283167). Put shortly: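 Cell-free recombinant human IKKa with fluorescent substrate, product separated by electrophoretic mobility shift; read 1 hour after dosing. Primary screen duplicate at 25 uM, actives then concentration-response up to 50 uM; loss of signal relative to DMSO.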

Assay [14] concerns the target human Insulin Receptor (InsR), INSR (gene 3643) (UniProt P06213). Nature of the assay: NVS_ENZ_hInsR: NovaScreen (NVS) Enzymatic Assay for human Insulin Receptor (InsR) (AID 2283168). Put shortly: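 Fluorescent substrate phosphorylation by recombinant kinase, product resolved by electrophoretic mobility shift, read 1 h after dosing. Screened in duplicate at 25 uM; hits (e.g., 30% inhibition) run in concentration-response to 50 uM; DMSO as baseline.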

Assay [15] addresses human Janus Kinase 2 (Jak2), JAK2 (gene 3717) (UniProt O60674). Nature of the assay: NVS_ENZ_hJak2: NovaScreen (NVS) Enzymatic Assay for human Janus Kinase 2 (Jak2) (AID 2283169). The procedure, abridged:
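Cell-free recombinant human JAK2 enzyme activity assay, fluorescence/electrophoretic mobility shift read 1 h after dosing. Screened in duplicate at 25 uM, then concentration-response up to 50 uM; activity as signal loss relative to DMSO.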

Assay [16] deals with human Elastase, ELANE (gene 1991) (UniProt P08246). The assay is described as follows: NVS_ENZ_hElastase: NovaScreen (NVS) Enzymatic Assay for human Elastase (AID 2283153). The procedure, abridged: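 Cell-free elastase from human neutrophils, 1.5 h after dosing, activity read by absorbance. Primary screen in duplicate at 25 uM; hits (e.g., 30% inhibition) rerun in singleton concentration-response up to 50 uM, fitted versus DMSO.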

Sequence of human Esterase Plasma (ES), BCHE (gene 590) (P06276 whole entry, looked up): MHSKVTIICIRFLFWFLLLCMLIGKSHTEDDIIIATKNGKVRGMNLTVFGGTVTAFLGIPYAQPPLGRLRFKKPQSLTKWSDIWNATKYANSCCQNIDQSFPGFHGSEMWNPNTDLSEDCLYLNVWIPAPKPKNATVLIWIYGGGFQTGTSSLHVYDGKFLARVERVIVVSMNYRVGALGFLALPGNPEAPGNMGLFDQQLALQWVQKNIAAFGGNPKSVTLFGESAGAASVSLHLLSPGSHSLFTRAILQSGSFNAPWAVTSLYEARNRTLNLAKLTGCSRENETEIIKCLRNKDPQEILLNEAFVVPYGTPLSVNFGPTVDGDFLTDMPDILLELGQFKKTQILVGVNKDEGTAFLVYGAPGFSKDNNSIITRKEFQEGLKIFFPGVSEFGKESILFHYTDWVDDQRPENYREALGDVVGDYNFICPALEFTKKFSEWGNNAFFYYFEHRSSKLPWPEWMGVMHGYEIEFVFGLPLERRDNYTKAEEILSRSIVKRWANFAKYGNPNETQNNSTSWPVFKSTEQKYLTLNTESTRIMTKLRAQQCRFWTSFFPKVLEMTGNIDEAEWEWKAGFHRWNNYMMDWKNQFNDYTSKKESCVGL
Sequence of human Dual Specificity Protein Phosphatase 3 (DUSP3), DUSP3 (gene 1845) (P51452 whole entry, looked up): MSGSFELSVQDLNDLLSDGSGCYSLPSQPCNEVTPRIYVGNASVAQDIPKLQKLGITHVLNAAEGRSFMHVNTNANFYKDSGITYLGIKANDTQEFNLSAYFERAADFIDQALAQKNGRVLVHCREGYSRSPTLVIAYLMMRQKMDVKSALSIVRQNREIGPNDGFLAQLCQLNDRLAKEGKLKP
Sequence of human Fibroblast Growth Factor Receptor 1 (FGFR1), FGFR1 (gene 2260) (P11362 whole entry, looked up): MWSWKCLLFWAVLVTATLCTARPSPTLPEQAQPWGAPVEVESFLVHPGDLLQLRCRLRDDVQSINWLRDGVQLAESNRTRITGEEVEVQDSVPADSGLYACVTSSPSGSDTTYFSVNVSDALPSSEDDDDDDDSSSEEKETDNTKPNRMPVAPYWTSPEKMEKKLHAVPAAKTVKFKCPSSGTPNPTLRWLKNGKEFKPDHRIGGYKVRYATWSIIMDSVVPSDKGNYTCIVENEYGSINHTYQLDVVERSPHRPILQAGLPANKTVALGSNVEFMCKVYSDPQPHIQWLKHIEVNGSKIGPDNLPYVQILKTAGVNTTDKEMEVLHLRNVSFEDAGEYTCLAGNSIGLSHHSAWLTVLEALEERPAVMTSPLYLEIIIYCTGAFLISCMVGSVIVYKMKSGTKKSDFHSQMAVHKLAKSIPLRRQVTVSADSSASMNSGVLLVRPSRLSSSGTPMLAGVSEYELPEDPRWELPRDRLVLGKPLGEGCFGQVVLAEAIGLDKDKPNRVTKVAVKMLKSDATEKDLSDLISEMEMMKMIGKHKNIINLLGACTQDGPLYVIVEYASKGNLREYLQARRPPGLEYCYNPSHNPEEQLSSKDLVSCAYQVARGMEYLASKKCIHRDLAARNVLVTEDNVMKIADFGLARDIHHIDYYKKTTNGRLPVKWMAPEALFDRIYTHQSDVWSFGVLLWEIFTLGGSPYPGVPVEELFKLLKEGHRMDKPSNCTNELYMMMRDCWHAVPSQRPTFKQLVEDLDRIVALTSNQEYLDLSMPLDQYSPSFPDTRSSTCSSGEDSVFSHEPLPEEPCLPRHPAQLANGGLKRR
Sequence of human Ephrin type-A Receptor 1 (EphA1), EPHA1 (gene 2041) (P21709 whole entry, looked up): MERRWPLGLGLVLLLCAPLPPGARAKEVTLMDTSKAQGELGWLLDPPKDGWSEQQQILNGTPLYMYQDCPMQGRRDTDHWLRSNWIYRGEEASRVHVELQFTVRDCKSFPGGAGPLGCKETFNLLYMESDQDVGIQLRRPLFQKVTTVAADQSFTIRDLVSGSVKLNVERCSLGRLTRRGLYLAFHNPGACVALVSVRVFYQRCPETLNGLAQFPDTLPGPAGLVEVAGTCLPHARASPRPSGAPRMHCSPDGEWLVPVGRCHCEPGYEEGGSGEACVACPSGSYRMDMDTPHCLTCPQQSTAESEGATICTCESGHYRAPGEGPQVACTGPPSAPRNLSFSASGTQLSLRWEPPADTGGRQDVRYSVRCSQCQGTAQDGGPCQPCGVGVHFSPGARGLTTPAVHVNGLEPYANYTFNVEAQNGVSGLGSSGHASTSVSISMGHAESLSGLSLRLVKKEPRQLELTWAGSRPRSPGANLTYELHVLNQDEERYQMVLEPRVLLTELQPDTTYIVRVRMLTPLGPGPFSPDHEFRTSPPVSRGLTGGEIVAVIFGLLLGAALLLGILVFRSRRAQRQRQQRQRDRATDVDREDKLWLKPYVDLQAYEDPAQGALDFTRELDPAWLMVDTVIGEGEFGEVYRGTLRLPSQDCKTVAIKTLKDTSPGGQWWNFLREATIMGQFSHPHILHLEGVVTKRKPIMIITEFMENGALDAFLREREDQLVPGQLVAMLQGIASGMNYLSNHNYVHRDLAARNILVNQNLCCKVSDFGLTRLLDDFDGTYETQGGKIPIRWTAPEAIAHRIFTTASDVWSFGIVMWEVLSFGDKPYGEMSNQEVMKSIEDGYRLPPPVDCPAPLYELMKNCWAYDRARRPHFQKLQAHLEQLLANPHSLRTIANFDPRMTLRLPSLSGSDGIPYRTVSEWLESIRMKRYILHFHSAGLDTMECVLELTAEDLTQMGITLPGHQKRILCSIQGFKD
Sequence of Glycogen synthase kinase-3 beta (Homo sapiens) (P49841 whole entry, looked up): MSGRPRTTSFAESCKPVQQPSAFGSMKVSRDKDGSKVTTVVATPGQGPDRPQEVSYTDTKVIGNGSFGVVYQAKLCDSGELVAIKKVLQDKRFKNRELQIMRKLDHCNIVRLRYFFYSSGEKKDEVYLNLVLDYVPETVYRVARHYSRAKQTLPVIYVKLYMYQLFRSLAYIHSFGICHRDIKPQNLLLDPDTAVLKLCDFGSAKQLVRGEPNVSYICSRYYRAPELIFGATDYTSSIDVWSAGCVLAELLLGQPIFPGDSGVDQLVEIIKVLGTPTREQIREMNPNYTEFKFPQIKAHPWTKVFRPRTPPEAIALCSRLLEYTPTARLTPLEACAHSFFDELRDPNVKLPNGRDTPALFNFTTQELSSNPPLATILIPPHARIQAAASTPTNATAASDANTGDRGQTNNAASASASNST
Sequence of human Colony Stimulating Factor 1 Receptor (CSF1R), CSF1R (gene 1436) (P07333 whole entry, looked up): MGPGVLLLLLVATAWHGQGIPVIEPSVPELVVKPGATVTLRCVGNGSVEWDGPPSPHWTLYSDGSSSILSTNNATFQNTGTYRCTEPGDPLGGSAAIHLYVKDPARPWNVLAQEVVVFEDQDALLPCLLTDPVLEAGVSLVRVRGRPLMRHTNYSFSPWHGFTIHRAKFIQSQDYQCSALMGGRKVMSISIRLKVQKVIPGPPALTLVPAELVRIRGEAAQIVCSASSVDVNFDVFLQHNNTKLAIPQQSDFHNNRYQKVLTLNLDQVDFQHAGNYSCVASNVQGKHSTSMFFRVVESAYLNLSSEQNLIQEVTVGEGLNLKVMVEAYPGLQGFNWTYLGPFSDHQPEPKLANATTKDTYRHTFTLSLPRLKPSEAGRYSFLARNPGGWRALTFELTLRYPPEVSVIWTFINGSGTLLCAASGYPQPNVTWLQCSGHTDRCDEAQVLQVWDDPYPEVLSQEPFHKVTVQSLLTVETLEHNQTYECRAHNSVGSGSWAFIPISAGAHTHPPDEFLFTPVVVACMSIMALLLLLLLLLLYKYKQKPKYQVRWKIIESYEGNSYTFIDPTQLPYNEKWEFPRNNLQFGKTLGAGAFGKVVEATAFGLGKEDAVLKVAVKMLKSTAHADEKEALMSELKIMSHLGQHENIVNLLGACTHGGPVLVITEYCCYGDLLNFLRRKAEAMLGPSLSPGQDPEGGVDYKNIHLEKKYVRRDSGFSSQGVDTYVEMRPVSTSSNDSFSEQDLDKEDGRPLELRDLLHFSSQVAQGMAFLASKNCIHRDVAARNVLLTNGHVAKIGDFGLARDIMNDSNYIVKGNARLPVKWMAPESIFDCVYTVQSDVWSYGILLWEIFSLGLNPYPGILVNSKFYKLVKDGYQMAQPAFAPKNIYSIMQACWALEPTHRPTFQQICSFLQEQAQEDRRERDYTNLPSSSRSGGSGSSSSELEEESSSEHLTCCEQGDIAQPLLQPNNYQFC
Sequence of Histone deacetylase 3 (Homo sapiens) (O15379 whole entry, looked up): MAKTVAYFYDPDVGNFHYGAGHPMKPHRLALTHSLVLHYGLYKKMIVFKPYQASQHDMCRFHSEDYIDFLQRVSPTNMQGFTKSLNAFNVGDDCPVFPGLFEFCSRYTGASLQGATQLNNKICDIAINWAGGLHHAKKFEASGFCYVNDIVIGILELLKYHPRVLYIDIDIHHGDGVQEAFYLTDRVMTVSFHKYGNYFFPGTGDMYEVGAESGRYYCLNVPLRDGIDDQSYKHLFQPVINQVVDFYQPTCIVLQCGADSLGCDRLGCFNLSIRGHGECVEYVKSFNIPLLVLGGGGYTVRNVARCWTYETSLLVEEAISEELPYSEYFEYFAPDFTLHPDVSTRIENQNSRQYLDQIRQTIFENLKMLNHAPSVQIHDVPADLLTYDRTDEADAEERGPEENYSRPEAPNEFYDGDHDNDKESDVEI

Take `N#CCCC(Br)(C#N)CBr` (stereo not given): the AC50 in assay [1] was 19.2 µM (active).
With `Clc1cccc(Cl)c1`, the outcome in [2] was inactive.
Take `O=C(Cl)OCCOCCOC(=O)Cl`: the half-maximal activity concentration (AC50) in assay [3] was 6.6 µM (active).
Take `O=[N+]([O-])c1ccc(Nc2ccccc2)cc1`: the molecule was classed as inactive in assay [3].
Take `ClCCCCl`: the AC50 in assay [3] was 10.5 µM (active).
Turning to `O=S(=O)(c1ccc(Cl)cc1)c1cc(Cl)c(Cl)cc1Cl`, the molecule was called inactive in [3].
Same read-out and setting: then `CCCCC(CC)COC(=O)Cl` (stereo not given), with “inactive”.
Consider `COc1nn(C(=O)NS(=O)(=O)c2ccccc2OC(F)(F)F)c(=O)n1C`, for which, in assay [4], the molecule was called inactive.
As for `CCOC(=O)CCN(SN(C)C(=O)Oc1cccc2c1OC(C)(C)C2)C(C)C`, the figures for the AC50 in [5], in assay [1] and in assay [3] were 9.03 µM (active), 14 µM (active) and 4.87 µM (active), respectively.
As to `O=C(N[C@H]1CN2CCC1CC2)c1ccc2c(c1)OCCO2`, the molecule was classed as inactive in [6], in assay [7], in assay [8], in assay [3], in [4] and in assay [9].
For `CCOP(=S)(OCC)OP(=S)(OCC)OCC`, the half-maximal activity concentration (AC50) is 17 µM (active) in [5] and 2.56 µM (active) in assay [1].
In the case of `C=C(C)C(=O)OCC(CC)CCCC` (stereo not given), the call in assay [3] was inactive.
Same read-out and setting: the entry for `CC(C)(C#N)N=NC(C)(C)C#N` is “inactive”.
As for `CC(C)(C)c1ccccc1O`, in assay [2], the molecule was called inactive.
Regarding `Nc1ccc(N)cc1`, the molecule was classed as inactive in assay [1] and in assay [3].
Turning to `Oc1cc(Cl)c(Cl)cc1Cl`, the call in assay [10] and in assay [2] was inactive.
As to `N#Cc1cccnc1`, the molecule was called inactive (in assay [6]; with CDK2 (gene 1017); in [7]; in assay [11]; in [3]; in [4]). Further, the outcome in assay [12], in [2], in assay [13], in [14] and in assay [15] was inactive.
Take `CCOP(=O)(OCC)OC(=CCl)c1ccc(Cl)cc1Cl`: in assay [1], the AC50 was 1.22 µM (active). Moreover, in assay [3], the outcome was inactive.
Take `O=C(O)C1(c2ccc3c(c2)OC[C@H](Cc2ccc(-c4ccccc4)cc2)[C@H]3O)CCCC1`: the figures for the AC50 in assay [5] and in assay [16] were 13.8 µM (active) and 17.7 µM (active), respectively. The call in assay [4] was inactive.
As for `c1ccc2sc(SNC3CCCCC3)nc2c1`, the concentration at half-maximal activity (AC50) in assay [3] is 13.9 µM (active).
As for `COc1ccccc1N`, the call in assay [3] was inactive.
Take `CCN(CC)C(=O)C(Cl)=C(C)OP(=O)(OC)OC`: in [1], the AC50 is 25 µM (active).

For the origin of these results see PubChem BioAssay (EPA / NIEHS).
